Consider 8 compounds from PubChem BioAssay (Tox21).

Molecules are shown by their SMILES. Values without a mark were called inactive. Records with an inconclusive call do not appear. Active and inactive are the calls of the source. Unless noted, calls come from the whole dose curve; as a rule, active = well fitted curve in the direction sought with a large enough effect in the repeat runs; inconclusive = weak or mixed curves; inactive = no such curve, though single readings can be large; an effect the other way counts as inactive or inconclusive.

The target in assay [1] is Luciferin 4-monooxygenase (Photinus pyralis) (UniProt P08659). The assay can be described thus: qHTS assay to identify small molecule inhibitors of firefly luciferase (AID 1224835). Note: nearly all actives have a fitted effect of over 25% in size. Note: potency is the fitted concentration of half-maximal effect. The gist of the method:
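Biochemical qHTS: compounds run as interplate titrations against purified firefly enzyme, with D-luciferin and ATP each at its KM concentration. Light output recorded by CCD imaging.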
Background: Quantitative high-throughput screening tests each substance at several concentrations.

Assay [2] is described as follows: qHTS assay to identify small molecule agonists of the constitutive androstane receptor (CAR) signaling pathway - cell viability counter screen (AID 1224836). Note: nearly all actives have a fitted effect of over 45% in size. The gist of the method:
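Compound titrations (15 concentrations) went onto HepG2-CYP2B6-hCAR cells 4 h after seeding, alongside PK11195 at a final 0.75 uM; a 23 h, 37 C/5% CO2 incubation preceded CellTiter-Fluor viability measurement.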

A short description of assay [3]: qHTS assay to identify small molecule antagonists of the estrogen related receptor signaling pathway with the pleiotropic PPARgamma coactivator (PGC) from Tox21 10K library - cell viability counter screen (AID 1224840; active = well fitted cell-killing curve with a large enough effect in the repeat runs, not every such curve was filed as active; note: nearly all actives have a fitted effect of over 40% in size). In outline: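 Readout: fluorescence intensity from CellTiter-Fluor after 30 min at 37 C/5% CO2. Preceded by 17.5 h treatment of PGC/ERR cells with DMSO-dissolved compounds, added 6 h post-seeding.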

A short description of assay [4]: qHTS assay to identify small molecule agonists of the estrogen related receptor signaling pathway with the pleiotropic PPARgamma coactivator (PGC) from Tox21 10K library (AID 1224842). Note: nearly all actives have a fitted effect of over 15% in size. In outline: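 PGC/ERR reporter cell line, 2,000 cells per well, incubated 6 h at 37 C before 23 nL compound in DMSO was added. After 18 h at 37 C, One-Glo luminescence read following 30 min at room temperature.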

Assay [5] deals with Thyrotropin receptor (Homo sapiens) (UniProt P16473). The assay can be described thus: qHTS assay to identify small molecule agonists of the thyroid stimulating hormone receptor (TSHR) signaling pathway (AID 1224843; calls by dose curve; note: nearly all actives have a fitted effect of over 45% in size). In outline: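 HEK293/TSHR, 800 cells/well; cpd 30 min RT; add cAMP-d2 + anti-cAMP-cryptate, 1 h RT; fluorescence read on plate reader. 15-pt titration, n=3.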
Assay [6] in a line: qHTS assay to identify small molecule agonists of H2AX (AID 1224845; active = well fitted activation curve with a large enough effect in the signal ratio in the repeat runs, not every such curve was filed as active; the % refers to the signal ratio). The gist of the method:
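Wild-type CHO-K1 cells, plated overnight, exposed 3hr at 37C to 15 concentrations (0.76% DMSO final). Lysed, then HTRF anti-pH2AX (S139) cryptate and anti-H2AX-d2 antibodies, 24 hr room temperature; 665/620 nm emission read.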

The nature of assay [7]: qHTS assay to identify small molecule agonists of H2AX - cell viability counter screen (AID 1224847; calls by dose curve; note: top concentration of the series differs between compounds; nearly all actives have a fitted effect of over 30% in size). The gist of the method:
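Read-out: CellTiter-Glo luminescence, 30 min RT. Cells: wild-type CHO-K1, 1000/well, 10% FBS, plated overnight at 37C. Treatment: 15 concentrations, 3 hr, 37C, 0.76% DMSO.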

The nature of assay [8]: qHTS assay to identify small molecule agonists of the estrogen related receptor (ERR) signaling pathway from Tox21 library (AID 1224849; calls by dose curve; note: nearly all actives have a fitted effect of over 15% in size). The settings on record: ERR reporter cell line, ONE-Glo luciferase, 18 h. In outline: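 Luciferase activity in ERR pathway reporter cells served as the agonist readout; exposure lasted 18 h at 37 C, with ONE-Glo detection after 30 min at room temperature.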

Assay [9] in a line: qHTS RealTime-Glo MT Cell Viability Assay in HEK293 cells - 32 hour (AID 1224868). Note: nearly all actives have a fitted effect of over 50% in size. Note: potency is the fitted concentration of half-maximal effect. The gist of the method:
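Viability tracked continuously by luminescence as live cells reduce a prosubstrate for NanoLuc; HEK293 cells preincubated 5 h, compound-treated at 37 C, and read at 0, 8, 16, 24, 32 and 40 h.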

The nature of assay [10]: A CellTox Green Cytotoxicity Assay to monitor cytotoxicity in HEK293 cells - 0 hour (AID 1224869). Note: nearly all actives have a fitted effect of over 50% in size. In outline: (§1)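 Real-time, in one plate: 600 HEK293 cells/well with dead-cell DNA dye, pinned compound after 5 h, 37 C incubation over 40 h; viable cells give no appreciable fluorescence.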
Assay [11] is described as follows: A CellTox Green Cytotoxicity Assay to monitor cytotoxicity in HEK293 cells - 40 hour (AID 1224871). Note: nearly all actives have a fitted effect of over 45% in size. In outline:
as §1

Assay [12] in a line: qHTS assay to identify small molecule agonists of the hypoxia (HIF-1) signaling pathway - cell viability counter screen (AID 1224844; calls by dose curve; note: nearly all actives have a fitted effect of over 50% in size). The gist of the method: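 In this counter screen, HRE-bla ME-180 cell viability after 17 hrs of compound exposure at 37C was read by CellTiter-Glo luminescence, multiplexed with the beta-lactamase reporter measurement.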
A short description of assay [13]: qHTS RealTime-Glo MT Cell Viability Assay in HepG2 cells - 40 hour (AID 1224870). Note: nearly all actives have a fitted effect of over 50% in size. Note: potency is the fitted concentration of half-maximal effect. The gist of the method:
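HepG2 cells (600/well) mixed with RealTime-Glo MT reagent, settled 5 h at 37 C/5% CO2 before compound addition. Nonlytic NanoLuc luminescence from viable-cell prosubstrate reduction read repeatedly during 40 h treatment at 37 C.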

The target of assay [14] is Nuclear receptor subfamily 1 group I member 3 (Homo sapiens) (UniProt Q14994). The assay can be described thus: qHTS assay to identify small molecule antagonists of the constitutive androstane receptor (CAR) signaling pathway (AID 1224838). Note: nearly all actives have a fitted effect of over 40% in size. In outline: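 Inhibition of CITCO-driven (50 nM final) CYP2B6 reporter expression is measured in HepG2 cells stably carrying hCAR. Fifteen compound concentrations are applied for 24 h at 37 C, followed by luciferase luminescence.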

Assay [15] has the same target. The assay can be described thus: qHTS assay to identify small molecule agonists of the constitutive androstane receptor (CAR) signaling pathway (AID 1224839). Note: nearly all actives have a fitted effect of over 15% in size. Note: potency is the fitted concentration of half-maximal effect. In outline:
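In this screen, CAR-driven CYP2B6 promoter activity is measured by luminescence in HepG2-CYP2B6-hCAR cells after 24 h with test compounds and 0.75 uM PK11195 (final concentration).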

Assay [16] in a line: qHTS assay to identify small molecule agonists of the hypoxia (HIF-1) signaling pathway (AID 1224846; active = well fitted activation curve with a large enough effect in the signal ratio in the repeat runs, not every such curve was filed as active; the % refers to the signal ratio). In outline:
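ME-180 HRE-bla reporter cells; compounds in DMSO, 17 h at 37C; read-out beta-lactamase via CCF4-AM FRET.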

A short description of assay [17]: qHTS RealTime-Glo MT Cell Viability Assay in HepG2 cells - 24 hour (AID 1224867). Note: nearly all actives have a fitted effect of over 50% in size. In outline: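 Viability was tracked continuously by NanoLuc luminescence from prosubstrate reduced by living HepG2 cells, at successive time points over 40 h of compound exposure. Cells with reagent were preincubated 5 h at 37 °C before compound addition.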
Assay [18] can be described thus: qHTS assay to identify small molecule antagonists of the estrogen related receptor signaling pathway with the pleiotropic PPARgamma coactivator (PGC) from Tox21 10K library (AID 1224841; call rule not given here). The gist of the method:
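One-Glo luminescence, measured after half an hour at room temperature, quantified reporter output of PGC/ERR cells. These had been plated at 2,000 per well, incubated 6 h, dosed with compounds in DMSO, then kept 18 h at 37 C.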

Assay [19] in a line: qHTS assay to identify small molecule antagonists of the estrogen related receptor (ERR) signaling pathway from Tox21 library (AID 1224848). Note: nearly all actives have a fitted effect of over 50% in size. In outline: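 Compounds dissolved in DMSO are pin-transferred onto ERR reporter cells (2,000 per well) that have settled for 6 h at 37 C. Plates then incubate 18 h at 37 C before ONE-Glo luciferase reagent and a luminescence read 30 min later.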

Assay [20] in a line: qHTS assay to identify small molecule antagonists of the constitutive androstane receptor (CAR) signaling pathway - cell viability counter screen (AID 1224837). Note: nearly all actives have a fitted effect of over 45% in size. In outline: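 CITCO at 50 nM final was added alongside compounds (15 concentrations) to double-stable hCAR/CYP2B6-2.2kb HepG2 cells. Following 23 hr at 37 C, cell viability was quantified by CellTiter-Fluor fluorescence intensity.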
% is set by controls: 0 for no effect and ±100 for the full control effect.

Nuclear receptor subfamily 1 group I member 3 (Homo sapiens), sequence (Q14994 whole entry, looked up): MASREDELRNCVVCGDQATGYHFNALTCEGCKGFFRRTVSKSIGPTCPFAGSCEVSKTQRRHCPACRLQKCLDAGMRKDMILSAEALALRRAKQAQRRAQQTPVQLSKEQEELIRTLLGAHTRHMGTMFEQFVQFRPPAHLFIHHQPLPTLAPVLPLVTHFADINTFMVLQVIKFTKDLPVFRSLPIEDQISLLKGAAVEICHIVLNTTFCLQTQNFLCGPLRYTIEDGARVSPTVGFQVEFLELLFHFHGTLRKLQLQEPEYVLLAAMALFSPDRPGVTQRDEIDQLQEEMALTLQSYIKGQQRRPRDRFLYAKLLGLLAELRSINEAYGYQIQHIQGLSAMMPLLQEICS
Thyrotropin receptor (Homo sapiens), sequence (P16473 whole entry, looked up): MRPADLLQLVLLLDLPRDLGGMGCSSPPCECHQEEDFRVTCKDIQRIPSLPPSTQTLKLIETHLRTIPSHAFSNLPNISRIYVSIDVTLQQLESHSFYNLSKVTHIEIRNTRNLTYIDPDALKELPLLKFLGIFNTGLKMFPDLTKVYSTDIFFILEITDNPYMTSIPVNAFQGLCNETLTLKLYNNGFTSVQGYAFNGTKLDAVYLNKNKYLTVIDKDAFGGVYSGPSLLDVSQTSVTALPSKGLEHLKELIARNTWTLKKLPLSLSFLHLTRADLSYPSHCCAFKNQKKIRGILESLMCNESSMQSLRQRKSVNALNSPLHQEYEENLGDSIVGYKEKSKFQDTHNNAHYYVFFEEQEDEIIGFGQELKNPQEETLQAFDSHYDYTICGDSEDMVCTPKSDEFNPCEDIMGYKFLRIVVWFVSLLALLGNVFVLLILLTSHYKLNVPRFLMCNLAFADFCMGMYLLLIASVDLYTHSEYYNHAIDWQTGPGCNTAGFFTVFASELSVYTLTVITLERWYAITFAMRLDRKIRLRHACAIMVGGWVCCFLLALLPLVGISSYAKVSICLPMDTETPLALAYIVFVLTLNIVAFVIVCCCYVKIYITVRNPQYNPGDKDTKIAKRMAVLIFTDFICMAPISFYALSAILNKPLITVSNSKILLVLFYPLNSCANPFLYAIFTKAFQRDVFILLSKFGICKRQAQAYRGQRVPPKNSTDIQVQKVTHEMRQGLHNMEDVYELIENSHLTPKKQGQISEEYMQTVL
Luciferin 4-monooxygenase (Photinus pyralis), sequence (P08659 whole entry, looked up): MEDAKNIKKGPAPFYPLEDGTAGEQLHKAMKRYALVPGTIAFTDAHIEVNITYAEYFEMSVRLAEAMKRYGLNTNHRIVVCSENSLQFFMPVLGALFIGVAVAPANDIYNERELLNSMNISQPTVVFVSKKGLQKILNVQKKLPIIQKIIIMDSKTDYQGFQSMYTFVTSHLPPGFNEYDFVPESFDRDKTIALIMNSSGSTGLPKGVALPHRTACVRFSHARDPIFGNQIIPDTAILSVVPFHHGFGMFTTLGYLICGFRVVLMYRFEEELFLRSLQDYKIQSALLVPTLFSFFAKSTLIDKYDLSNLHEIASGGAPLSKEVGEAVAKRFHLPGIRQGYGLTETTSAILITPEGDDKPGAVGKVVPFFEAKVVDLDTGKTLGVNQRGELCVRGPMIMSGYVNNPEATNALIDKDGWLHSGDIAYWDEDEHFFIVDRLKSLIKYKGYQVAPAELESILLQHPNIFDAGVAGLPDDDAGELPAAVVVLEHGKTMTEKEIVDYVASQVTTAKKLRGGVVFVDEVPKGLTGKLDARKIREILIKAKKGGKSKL

`Cc1cc(C(C)(C)C)c(O)c(C)c1Cn1c(=O)n(Cc2c(C)cc(C(C)(C)C)c(O)c2C)c(=O)n(Cc2c(C)cc(C(C)(C)C)c(O)c2C)c1=O`: the Potency result in assay [1], in assay [2], in assay [3], in assay [4], in assay [5] and in assay [6] was “inactive” in each case. In addition, the Potency result in assay [7], in assay [10] and in assay [11] was “inactive” in each case. Further, the activity change, positive = activation in assay [8] (at 92.4 µM (top of the series)) is -29.1%. For the same compound, the Potency in assay [9] was 21.9 µM (active).

In the case of `[Cu+]`, the Potency was 35.6 µM (active) in [1] and 34.7 µM (active) in assay [13]. The Potency entry in [2], in [3], in [5], in [12], in [6] and in [10] was “inactive” each time.

For the compound `CNC(=O)c1ccccc1Sc1ccc2c(/C=C/c3ccccn3)n[nH]c2c1`, the Potency was 0.871 µM (active) in assay [1], 1.06 µM (active) in assay [15] and 9.52 µM (active) in assay [9]. Besides, the Potency entry in assay [2], in assay [14], in [5], in [12], in assay [16] and in assay [17] was “inactive” throughout. Moreover, the Potency entry in assay [10] and in assay [13] was “inactive” throughout.

In the case of `CCCCN(CCCC)CC(O)c1cc(Cl)cc2c1-c1ccc(Cl)cc1/C2=C/c1ccc(Cl)cc1` (stereo unspecified), the Potency entry in assay [1], in assay [2], in [14], in assay [18], in assay [4] and in assay [5] was “inactive” in each case. Further, the Potency result in [12], in [9], in assay [10] and in assay [11] was “inactive” in each case. Further, the activity change, positive = activation in assay [8] (at 42.5 µM (top of the series)) was -23.2%.

Regarding `CCC(=O)OC(=O)CC`, the Potency result in [1], in assay [2], in assay [15], in assay [3], in [5] and in assay [12] was “inactive” each time. For the same compound, the Potency entry in assay [6], in [16], in assay [7], in [17], in assay [9] and in assay [10] was “inactive” in each case. Moreover, the Potency entry in [13] and in assay [11] was “inactive” throughout.

Take `CC/C=C\CCCCCO`: the Potency result in [1], in assay [2], in assay [15], in assay [3], in assay [18] and in assay [5] was “inactive” in each case. In addition, the Potency result in assay [12], in assay [6], in assay [7], in assay [19], in [17] and in assay [9] was “inactive” in each case. Besides, the Potency result in assay [10], in assay [13] and in assay [11] was “inactive” each time. In assay [8] (at 92.4 µM (top of the series)), the activity change, positive = activation is 4.13%.

For the compound `C=C(C)c1cccc(C(=C)C)c1`, the Potency result in assay [1], in assay [2], in [15], in assay [3], in assay [5] and in assay [12] was “inactive” in each case. In addition, the Potency result in [6], in assay [16], in [7], in assay [17], in assay [9] and in assay [10] was “inactive” each time. Besides, the Potency result in [13] and in [11] was “inactive” throughout.

For `CC(C)CCOC(=O)/C=C/c1ccccc1`, the Potency in assay [1] was 8 µM (active). Also, the Potency result in assay [2], in assay [20], in assay [3], in assay [5], in assay [12] and in assay [17] was “inactive” each time. For the same compound, the Potency entry in assay [9], in assay [10], in assay [13] and in [11] was “inactive” throughout.
